The subject of test [1] is PRMT1 (protein arginine N-methyltransferase 1). Kind of test: PRMT1 binders on small-molecule microarrays, primary screen, biochemical, small-molecule microarray, 635 nm fluorescence (AID 1088).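 Further: binding of Prmt1 protein to compounds spotted on small-molecule microarray slides.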 Particulars: small-molecule microarray binding, higher = more signal.
The nature of test [2]: yeast growth modulation, basal conditions, primary screen, YJM789 clinical isolate, OD600, 24 h (AID 1089).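 Further: growth of clinical yeast isolate S. cerevisiae YJM 789 seeded 1000 cells per well; test concentration not given here.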 Particulars: S. cerevisiae YJM789 growth, higher = more signal, called active from +8 up or from −8 down.
A short description of test [3]: fission yeast growth modulation, primary screen, strain 972, OD600, 24 h, no modulator (AID 1090).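 Further: basal condition with compound alone and no growth modifier present; test concentration not given here.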 The following applies: S. pombe 972 growth, higher = more signal, called active from +8 up or from −8 down.
A short description of test [4]: S. cerevisiae growth modulation with rapamycin, primary screen, strain BY4716, OD600, 96 h (AID 1091). Further: test concentration not given here. Particulars: higher = more signal, called active from +8 up or from −8 down.
The target of test [5] is Torsin-1A-interacting protein 2 (Homo sapiens) (UniProt Q8NFQ8). Put plainly: LULL1 binders on small-molecule microarray, primary screen, cell lysate, human LULL1 lysate, 635/667 nm fluorescence (AID 1092).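 Further: probe is lysate of COS7 cells overexpressing human LULL1; score merges per-feature 667 nm fluorescence with signal-to-noise.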 Particulars: hLULL1 lysate binding, 635 nm fluorescence, higher = more signal.
Test [6] is described as follows: E. coli growth modulation, two-sided OD650, primary screen, E. coli filamentation project, strain DRC41, 24 h (AID 1093).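 Further: MC1000 strain lacking acrAB efflux and sulA so SOS filamentation is blocked; test concentration not given here.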 Particulars: OD650, 24 h, higher = more signal, called active from +8 up or from −8 down.
Test [7] in a line: small-molecule microarray binders of probe aLefty2, primary screen, biochemical, biotinylated probe, 635/667 nm fluorescence (AID 1094).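 Further: score merges spot fluorescence near 667 nm with spot signal-to-noise ratio.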 Particulars: higher = more signal.
Test [8] deals with Noggin (protein binding on small-molecule microarray). Put plainly: Noggin binders on small-molecule microarray, primary screen, biochemical, 635/667 nm fluorescence (AID 1095).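 Further: score merges 667 nm feature fluorescence with signal to noise over triplicate slides.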 Particulars: 635 nm fluorescence, higher = more signal.
Test [9] addresses Neurogenic locus notch homolog protein 3 (Homo sapiens) (UniProt Q9UM47). Kind of test: NOTCH3 binders on small-molecule microarray, primary screen, biochemical, 635/667 nm fluorescence (AID 1096). Particulars: NOTCH3 binding, 635 nm fluorescence, higher = more signal.
Test [10] can be described thus: small-molecule microarray binders of probe aEGFR, primary screen, biochemical, biotinylated probe, 635/667 nm fluorescence (AID 1097).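 Further: probe is a biotinylated anti-EGFR antibody binding compounds printed on slides; score combines fluorescence near 667 nm and signal to noise of each spot.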 The following applies: higher = more signal.

The source made the active and inactive calls.

Torsin-1A-interacting protein 2 (Homo sapiens), sequence (Q8NFQ8 whole entry, looked up): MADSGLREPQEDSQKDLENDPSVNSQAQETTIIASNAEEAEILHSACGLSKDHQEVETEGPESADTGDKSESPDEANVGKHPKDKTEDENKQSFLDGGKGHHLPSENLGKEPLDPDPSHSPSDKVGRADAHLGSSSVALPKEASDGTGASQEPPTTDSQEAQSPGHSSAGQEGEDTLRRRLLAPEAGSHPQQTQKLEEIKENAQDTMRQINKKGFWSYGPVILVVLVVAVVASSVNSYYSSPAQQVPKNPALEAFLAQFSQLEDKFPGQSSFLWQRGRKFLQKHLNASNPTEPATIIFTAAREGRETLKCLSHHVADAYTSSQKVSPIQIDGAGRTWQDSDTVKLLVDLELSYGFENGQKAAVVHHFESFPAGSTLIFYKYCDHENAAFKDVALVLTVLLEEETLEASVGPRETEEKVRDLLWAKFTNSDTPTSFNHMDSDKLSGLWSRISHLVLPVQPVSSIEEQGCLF
Neurogenic locus notch homolog protein 3 (Homo sapiens), sequence (Q9UM47 whole entry, looked up): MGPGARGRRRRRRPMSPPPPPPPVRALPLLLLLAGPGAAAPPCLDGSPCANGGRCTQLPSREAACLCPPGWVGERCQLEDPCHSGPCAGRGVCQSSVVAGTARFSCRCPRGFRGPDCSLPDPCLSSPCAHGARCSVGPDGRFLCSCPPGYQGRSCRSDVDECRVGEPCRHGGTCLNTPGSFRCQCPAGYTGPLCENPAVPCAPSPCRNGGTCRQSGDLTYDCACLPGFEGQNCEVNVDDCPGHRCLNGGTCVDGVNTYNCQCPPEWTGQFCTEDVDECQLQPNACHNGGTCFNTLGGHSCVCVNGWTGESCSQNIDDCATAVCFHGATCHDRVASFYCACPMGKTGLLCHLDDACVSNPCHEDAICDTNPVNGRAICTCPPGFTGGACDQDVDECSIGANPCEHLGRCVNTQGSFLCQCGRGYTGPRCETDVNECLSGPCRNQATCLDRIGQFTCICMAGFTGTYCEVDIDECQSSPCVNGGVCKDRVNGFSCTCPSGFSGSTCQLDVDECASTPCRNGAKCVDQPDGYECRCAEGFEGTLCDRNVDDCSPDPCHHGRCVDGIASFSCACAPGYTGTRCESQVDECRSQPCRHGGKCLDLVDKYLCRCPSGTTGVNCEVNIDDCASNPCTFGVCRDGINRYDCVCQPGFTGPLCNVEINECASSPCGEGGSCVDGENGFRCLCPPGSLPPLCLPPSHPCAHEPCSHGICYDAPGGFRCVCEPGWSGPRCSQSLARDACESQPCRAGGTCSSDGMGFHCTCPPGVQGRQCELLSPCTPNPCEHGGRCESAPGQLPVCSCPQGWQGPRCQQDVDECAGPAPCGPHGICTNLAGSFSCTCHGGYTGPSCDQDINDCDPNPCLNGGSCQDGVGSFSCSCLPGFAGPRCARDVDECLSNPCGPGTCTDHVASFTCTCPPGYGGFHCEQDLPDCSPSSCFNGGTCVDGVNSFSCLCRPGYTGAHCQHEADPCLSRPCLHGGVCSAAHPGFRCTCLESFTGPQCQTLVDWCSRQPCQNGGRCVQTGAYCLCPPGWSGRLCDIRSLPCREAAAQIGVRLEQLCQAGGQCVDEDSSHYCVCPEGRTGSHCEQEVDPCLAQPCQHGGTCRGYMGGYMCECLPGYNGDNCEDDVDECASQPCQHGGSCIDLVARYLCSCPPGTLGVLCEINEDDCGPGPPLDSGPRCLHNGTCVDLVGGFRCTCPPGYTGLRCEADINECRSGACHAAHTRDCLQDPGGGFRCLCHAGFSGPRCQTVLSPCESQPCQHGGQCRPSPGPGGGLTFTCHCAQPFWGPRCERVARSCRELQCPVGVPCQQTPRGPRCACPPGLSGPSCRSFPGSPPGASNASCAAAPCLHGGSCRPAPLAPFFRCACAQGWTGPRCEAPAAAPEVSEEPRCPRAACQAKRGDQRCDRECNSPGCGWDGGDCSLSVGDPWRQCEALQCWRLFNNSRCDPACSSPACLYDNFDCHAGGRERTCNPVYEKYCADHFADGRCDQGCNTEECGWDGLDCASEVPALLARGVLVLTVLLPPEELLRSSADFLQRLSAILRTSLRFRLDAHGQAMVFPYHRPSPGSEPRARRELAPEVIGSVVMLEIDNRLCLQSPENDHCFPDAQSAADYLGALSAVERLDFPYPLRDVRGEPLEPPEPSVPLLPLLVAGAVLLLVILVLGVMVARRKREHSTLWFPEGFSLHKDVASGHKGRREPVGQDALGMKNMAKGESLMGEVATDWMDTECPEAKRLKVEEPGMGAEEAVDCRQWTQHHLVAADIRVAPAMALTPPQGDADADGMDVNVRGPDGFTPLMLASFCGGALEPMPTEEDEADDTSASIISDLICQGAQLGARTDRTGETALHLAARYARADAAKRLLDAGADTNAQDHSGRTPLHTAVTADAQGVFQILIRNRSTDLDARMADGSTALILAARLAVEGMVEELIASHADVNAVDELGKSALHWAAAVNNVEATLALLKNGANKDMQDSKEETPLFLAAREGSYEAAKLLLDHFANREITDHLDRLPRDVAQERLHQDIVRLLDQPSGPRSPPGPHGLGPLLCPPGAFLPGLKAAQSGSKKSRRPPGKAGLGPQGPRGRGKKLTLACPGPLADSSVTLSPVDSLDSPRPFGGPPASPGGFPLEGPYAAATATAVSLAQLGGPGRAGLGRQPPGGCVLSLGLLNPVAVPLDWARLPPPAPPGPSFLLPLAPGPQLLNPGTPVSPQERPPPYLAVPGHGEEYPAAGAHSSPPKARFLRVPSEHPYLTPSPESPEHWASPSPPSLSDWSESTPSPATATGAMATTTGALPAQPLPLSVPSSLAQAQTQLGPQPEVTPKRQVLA

Consider `Cc1ccc(S[C@]2(C(=O)O)CC(=O)N(Cc3ccccc3C(F)(F)F)[C@@H]2c2ccc(CO)cc2I)cc1`, for which the composite z-score in test [1] was 0.471; in test [5] it was 1.65; in test [7] it was -0.205; in [8], -0.571; in [9], -1.02; in [10], -0.213. In addition, the z-score in test [2] was -1.73 (inactive); in test [3] it was -2.36 (inactive); in test [4], 0.695 (inactive); in [6], -1.11 (inactive).
For `COCCCNC(=O)[C@@]1(CCS(=O)(=O)c2ccccc2)N=C(c2ccc(OCCCO)cc2)O[C@H]1c1ccccc1N=[N+]=[N-]`, the composite z-score in test [1] is 1.53; in test [5], 3.47; in test [7] it was 0.155; in test [8], 0.908; in test [9], 1.07; in [10], 0.0135. Moreover, the z-score in [2] is -1.2 (inactive); in [3], 0.431 (inactive); in test [4], 1.36 (inactive); in test [6], 0.299 (inactive).
As to `CC(C)NC(=O)[C@@H]1c2ccccc2C(=O)N(C(C)C)[C@H]1c1ccc(CO)cc1`, the composite z-score in [1] is 1.44; in test [5], 2.99; in test [7], -0.0478; in [8], -1.94; in test [9], -0.715; in test [10], -0.44. Also, the z-score is 0.549 (inactive) in test [2], 0.458 (inactive) in [3], 0.386 (inactive) in [4] and 1.36 (inactive) in test [6].
With `C=C(/C(=C/C[C@H](OC(C)=O)c1ccc(OCCO)cc1)c1cc(C(=O)OC)ccc1OC)C(C)C`, the composite z-score in test [1] is 1.55; in [5], 2.79; in [7], -0.0616; in test [8], 1.39; in test [9] it was 0.51; in test [10], -0.0828. In addition, the z-score is 0.71 (inactive) in test [2], -0.299 (inactive) in [3], -0.874 (inactive) in test [4] and 0.806 (inactive) in test [6].
For the compound `CC=CC(O)C1C=CC2C(=O)N(C)C(=O)C2N1N(c1ccccc1)c1ccccc1` (stereo not given), the composite z-score was 0.344 in [1]; -0.472 in [5]; 0.0973 in test [7]; -0.0867 in [8]; 0.0161 in test [9]; 0.248 in test [10]. In addition, the z-score in test [2] was 0.586 (inactive); in [3], 1.91 (inactive); in test [4], 1.29 (inactive); in test [6], -0.357 (inactive).
Take `C=CCOC(=O)[C@H]1[C@@H]2C(=O)O[C@@H](c3ccccc3)[C@@H](c3ccccc3)N2[C@@H](c2ccc(OCCOC(=O)[C@H]3C[C@H]4C(=O)N[C@@H](CCCCN(C)C)C(=O)N4[C@H]3c3cccc(OCCO)c3)cc2)[C@]12C(=O)Nc1ccc(I)cc12`: the composite z-score is 1.54 in test [1]; 2.84 in [5]; -0.129 in test [7]; 1.67 in [8]; 1.06 in test [9]; -0.15 in test [10]. For the same compound, the z-score is 1.71 (inactive) in test [2], -1.05 (inactive) in test [3], 1.71 (inactive) in test [4] and -1.36 (inactive) in test [6].
In the case of `COCC(=C=CC[C@H](O)c1ccccc1OCCO)CCO`, the composite z-score was 0.43 in [1]; 1.8 in test [5]; 0.0041 in test [7]; 0.698 in test [8]; 0.318 in [9]; -0.1 in test [10]. The z-score was -0.594 (inactive) in [2], -0.5 (inactive) in test [3], -0.127 (inactive) in test [4] and 0.309 (inactive) in test [6].
As for `CN(C)CCCCNC(=O)[C@@H]1C[C@@H]2C(=O)N[C@@H](CCCCN)C(=O)N2[C@@H]1c1ccc(O)cc1`, the composite z-score in [1] was 1.3; in test [5], 1.12; in test [7], 0.0864; in test [8], 0.855; in [9] it was 0.159; in test [10], 0.0552. Also, the z-score in test [2] is 0.184 (inactive); in test [3], 1.17 (inactive); in [4] it was 3.58 (inactive); in test [6], 0.813 (inactive).
For the compound `Cc1ccc(S[C@]2(C(=O)O)CC(=O)N(C(C)C)[C@@H]2c2ccc(CO)cc2)cc1`, the composite z-score in test [1] is 1.21; in test [5], -0.634; in test [7] it was -0.0719; in [8], 0.306; in [9], -0.229; in test [10], -0.134. In addition, the z-score is -1.54 (inactive) in test [2], -0.916 (inactive) in [3], -0.963 (inactive) in test [4] and 1.66 (inactive) in test [6].
On to `COC(=O)c1c2oc(c1C(=O)OC)C(=O)N[C@@H](C(C)C)Cn1cc(nn1)C1(CCCCC1)NC(=O)N[C@H](CO)CC2`, for which the composite z-score in [1] was 0.523; in [5] it was 1.41; in test [7], -0.116; in [8] it was 1.59; in test [9], 0.171; in test [10] it was -0.163. Besides, the z-score in [2] is -0.301 (inactive); in test [3], -0.772 (inactive); in test [4] it was -0.538 (inactive); in test [6] it was 1.29 (inactive).
Regarding `COC(=O)[C@H](Cc1ccccc1)N[C@H](/C=C/C1CC1)[C@@H](O)Cc1ccccc1`, the composite z-score was -0.108 in [1]; -0.316 in test [5]; -0.279 in test [7]; 0.195 in [8]; -0.469 in test [9]; -0.178 in test [10]. For the same compound, the z-score in [2] is -1.56 (inactive); in [3] it was -5.75 (inactive); in test [4] it was -0.751 (inactive); in [6], 1.04 (inactive).
Turning to `O=C1O[C@@H](c2ccccc2)[C@@H](c2ccccc2)N2[C@@H](c3ccccc3OCCO)[C@]3(C(=O)Nc4ccc(C#CC5(O)CCCCCC5)cc43)[C@@H](C(=O)N3CCN(c4ncccn4)CC3)[C@H]12`, the composite z-score in test [1] is 1.55; in test [5], 2.9; in test [7], -0.122; in test [8] it was 0.662; in test [9] it was 0.821; in test [10], -0.0542. The z-score in [2] was 3.08 (inactive); in [3], 0.961 (inactive); in test [4], 7.62 (inactive); in test [6], 1.21 (inactive).
For `CCCCN1CC=CC23O[C@@H]4/C=C\CCCOC(=O)C4[C@H]2C(=O)N(CCCO)[C@@H]3C1=O` (stereo not given in full), the composite z-score in test [1] was 1.27; in test [5], 2.86; in [7] it was -0.212; in test [8], -0.991; in [9], -0.1; in test [10], -0.324. The z-score in test [2] was -1.15 (inactive); in [3], -1.04 (inactive); in test [4], -0.513 (inactive); in test [6], 0.0383 (inactive).
